# Results filed as inconclusive are left out. Values without a mark were called inactive. The source made the active and inactive calls. Calls come from the whole dose curve; as a rule, active = well fitted curve in the direction sought with a large enough effect; inconclusive = small, poorly fitted or top-dose-only effect, or another doubt; inactive = no such curve, though single readings can be large; an effect the other way counts as inactive or inconclusive.
# Target: Rap guanine nucleotide exchange factor 3 (Homo sapiens) (UniProt O95398)
# Assay: Confirmatory qHTS for antagonist of cAMP-regulated guanine nucleotide exchange factor 3 (EPAC1) (AID 1645880); note: nearly all actives have a fitted effect of over 55% in size; note: potency is the fitted concentration of half-maximal effect;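 for activity, negative = inhibition: plate controls were DMSO only for no effect and full effect of the ATA control for full effect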
# Settings: EPAC1 Rap1B-BODIPY-GDP exchange, fluorescence; series mostly up to 115 µM; activity, negative = inhibition: at the top concentration
# Summary of the method: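 Nucleotide exchange uses 100 nM EPAC1, 250 nM RAP1B-BODIPY-GDP and 50 uM GDP, with compounds in a concentration-titration series. After 5 min at room temperature, fluorescence (480 nm ex/540 nm em) is read every 5 min for 30 min. Data are normalized to control ATA and DMSO.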
# Chain of Rap guanine nucleotide exchange factor 3 (Homo sapiens) (O95398 whole entry, looked up): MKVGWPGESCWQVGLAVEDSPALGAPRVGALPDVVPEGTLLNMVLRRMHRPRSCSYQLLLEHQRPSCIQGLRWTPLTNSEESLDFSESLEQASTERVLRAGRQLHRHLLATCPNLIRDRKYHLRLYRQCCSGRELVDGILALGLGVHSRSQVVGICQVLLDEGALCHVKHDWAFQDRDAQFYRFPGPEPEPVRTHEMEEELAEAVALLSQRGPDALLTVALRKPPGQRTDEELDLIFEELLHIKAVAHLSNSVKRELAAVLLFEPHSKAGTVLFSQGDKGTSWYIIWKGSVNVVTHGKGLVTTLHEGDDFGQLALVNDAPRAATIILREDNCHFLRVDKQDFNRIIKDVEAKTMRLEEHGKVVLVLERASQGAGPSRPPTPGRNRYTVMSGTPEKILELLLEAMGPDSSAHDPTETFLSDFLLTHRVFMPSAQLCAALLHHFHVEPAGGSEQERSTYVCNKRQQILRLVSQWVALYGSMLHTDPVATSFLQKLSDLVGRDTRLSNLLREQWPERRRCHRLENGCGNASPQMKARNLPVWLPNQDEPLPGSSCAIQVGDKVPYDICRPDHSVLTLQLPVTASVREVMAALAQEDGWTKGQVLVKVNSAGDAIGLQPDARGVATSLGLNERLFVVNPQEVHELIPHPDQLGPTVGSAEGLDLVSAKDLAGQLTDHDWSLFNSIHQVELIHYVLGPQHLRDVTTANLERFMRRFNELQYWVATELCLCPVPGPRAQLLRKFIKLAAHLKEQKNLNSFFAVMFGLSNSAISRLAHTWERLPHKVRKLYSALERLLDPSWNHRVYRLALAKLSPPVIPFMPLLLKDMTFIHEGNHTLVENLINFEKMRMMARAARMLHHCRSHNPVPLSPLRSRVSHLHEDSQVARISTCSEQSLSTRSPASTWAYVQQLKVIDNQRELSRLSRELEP
SMILES,"activity, negative = inhibition",Potency
C=CCn1c(CSCc2ccc(Cl)cc2Cl)nnc1SCC(=O)Nc1ccc(C(=O)O)cc1,-22.6%,
CC(Sc1ccc(Cl)cc1)C(=O)NNC(=O)c1csc(N2CCOCC2)n1 (stereo not drawn),-15.5%,
COc1cc2c(cc1OC)C(c1ccccc1Cl)N(C)CC2 (stereo not drawn),-16.7%,
CC1Cc2cc(C(=O)O)ccc2O1 (stereo not drawn),-14.7%,
CC(C)OC(=O)c1c(-c2ccccc2)c(-c2ccccc2)nn(C)c1=O,-14.2%,
COc1ccccc1OCC(=O)Nc1cc(C(F)(F)F)ccc1-n1cncn1,-14%,
COc1nc(C)cc(C)c1S(=O)(=O)c1ccccc1C,-15%,
O=c1c2ccccc2nc(/C=C/c2cccnc2)n1CCc1ccccc1,,23.9 µM (active)
CC(Oc1ccccc1)C(=O)Nc1nnc(S(=O)(=O)N2CCCCC2)s1 (stereo not drawn),-8.11%,
COc1cc(OC)nc(Oc2cccc(Cl)c2C)n1,-14.2%,
CCN(CC)c1nc(SCC(=O)O)nc(N(CC)CC)n1,-19.1%,
C=CCOc1ccc(/C=C2\SC(=S)N(NS(=O)(=O)c3ccc(C)cc3)C2=O)cc1,,21.3 µM (active)
O=C1S/C(=C\c2ccc(O)c([N+](=O)[O-])c2)C(=O)N1c1ccccc1Cl,,75.7 µM (active)
O=C(NCCCn1ccnc1)c1cc(-c2cccnc2)nc2ccc(Br)cc12,-19.5%,
COC(=O)C1=C(C)N(Cc2ccco2)C(=O)/C1=C\c1ccc(N(C)C)cc1,-19.5%,
Cc1ccc(NC(=O)c2cccc(NC(=O)/C=C/c3ccco3)c2)cc1C,,39.8 µM (active)
Cc1cc(Br)c2c(c1)C(O)(N1CCCCC1C)C(=O)N2 (stereo not drawn),-24.4%,
CCCCNC(=O)Cn1nc(N2CCN(c3ccccc3OC)CC2)ccc1=O,-18.8%,
CC(=O)c1c(C(C)=O)c(C)n(-c2nc(-c3ccccc3)c(C)s2)c1C,-18.9%,
COc1ccccc1OCC(=O)Nc1cccc(S(=O)(=O)NC2=NCCCCC2)c1,-16%,
CN(C(=O)COC(=O)/C=C/c1ccc2c(c1)OCO2)c1c(N)n(Cc2ccccc2)c(=O)[nH]c1=O,-14%,
CCOc1ccc(/C=C/C(=O)c2cc(Br)ccc(=O)c2O)cc1,,33.8 µM (active)
Cc1ccc(Sc2ccc(S(=O)(=O)Nc3ccc(C(=O)O)cc3)cc2)cc1C,,67.5 µM (active)

# Target: Rap guanine nucleotide exchange factor 3 (Homo sapiens) (UniProt O95398)
# Assay: Confirmatory qHTS for agonist of cAMP-regulated guanine nucleotide exchange factor 3 (EPAC1) (AID 1645881);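 note: EPAC1 catalysed release of BODIPY-GDP from Rap1B seen as fluorescence loss; 100% = effect of cAMP agonist control; nearly all actives have a fitted effect of over 75% in size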
# Settings: EPAC1 Rap1B BODIPY-GDP exchange fluorescence; series mostly up to 154 µM; activation: at the top concentration
row,SMILES,activation
1,O=C(O)c1cc(N/N=C/c2ccncc2)ccc1Cl,3.02%
2,Cc1ccccc1OCCC(=O)OCC(=O)N1CCN(S(=O)(=O)c2ccc(Cl)cc2)CC1,2.97%
3,COCCNC(=O)CS(=O)Cc1nc(-c2ccc(Cl)cc2)oc1C (stereo not drawn),3.32%
4,O=c1oc2ccccc2nc1/C=C(O)/C=C\c1ccccc1,15.2%
5,Nc1[nH]c(C(=O)c2ccccc2)c(-c2ccccc2C(F)(F)F)c1C(=O)NCCc1cccs1,-4.02%
6,CCCOc1c(OC)cccc1C1CC(=O)Nc2cc(OC)c(OC)c(OC)c21 (stereo not drawn),-2.46%
7,CCOc1nc(C)cc(C)c1S(=O)(=O)c1ccc(Cl)cc1,-6.87%
8,COc1ccc2nc(N3CCN(C(=O)C4CC4)CC3)sc2c1,13.8%
9,COc1cc(-c2c(CCO)sc3ccccc23)cc(OC)c1OC,6.17%
10,c1ccc(OCCCn2ccnc2)cc1,5.27%
11,CC(=O)Oc1c(Sc2ccccc2[N+](=O)[O-])c(C)nn1C(C)(C)C,6.29%
12,C[C@@H](c1ccccc1)N1Cc2ccccc2Oc2cc(Br)ccc2S1(=O)=O,15.3%
13,O=C(N[C@@H](Cc1c[nH]c2ccccc12)C(=O)O)OCC1c2ccccc2-c2ccccc21,-5.26%
14,O=C(CN1C(=O)N/C(=C\c2ccccc2OCc2ccc(C(=O)O)cc2)C1=O)Nc1ccccc1F,3.02%
15,CN1C(=O)/C(=C\c2ccc(N(C)C)cc2)OC1=S,6.79%
16,CC1CCCCC1NC(=O)COC(=O)c1c2c(nc3ccccc13)/C(=C/c1ccco1)CC2 (stereo not drawn),-25.4%
17,CCCc1[nH]nc2c1C(c1cccnc1)C(C#N)=C(N)O2 (stereo not drawn),3.06%
18,C=CCn1c(CSCc2ccc(Cl)cc2Cl)nnc1SCC(=O)Nc1ccc(C(=O)O)cc1,-4.93%
19,CC(Sc1ccc(Cl)cc1)C(=O)NNC(=O)c1csc(N2CCOCC2)n1 (stereo not drawn),12.6%
20,COc1cc2c(cc1OC)C(c1ccccc1Cl)N(C)CC2 (stereo not drawn),2.42%
21,CC1Cc2cc(C(=O)O)ccc2O1 (stereo not drawn),1.1%
22,CC(C)OC(=O)c1c(-c2ccccc2)c(-c2ccccc2)nn(C)c1=O,7.35%
23,COc1ccccc1OCC(=O)Nc1cc(C(F)(F)F)ccc1-n1cncn1,-2.07%
24,COc1nc(C)cc(C)c1S(=O)(=O)c1ccccc1C,11.4%
25,O=c1c2ccccc2nc(/C=C/c2cccnc2)n1CCc1ccccc1,5.07%

# From PubChem BioAssay (NCATS)
